The full ranking holds about 33,000 sequences; the median of “E-score (-0.5 to 0.5)” is about -0.016, and the highest 2% start at about 0.31. The entries come from a sample that favours the highest values as a whole.
What follows are sequences tested against Cst6 (UniProt P40535) (assay: PBM E-score (8-mer binding enrichment) (E-score (-0.5 to 0.5)); higher = stronger / more preferred TF binding). Conditions: protein concentration: 200 nM; construct: GST-DNA-binding domain.
In short: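 Masliner-normalised scans of fluorescent anti-GST signal were the basis for scoring. That signal came from GST-tagged yeast transcription factors applied at about 100-200 nM to double-stranded universal all-10-mer Agilent arrays on fresh or once-stripped slides. Each ungapped eight-base word, pooled with its reverse complement, received an E-score from the Universal PBM Analysis Suite.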

UniProt P40535, sequence (P40535 whole entry, the tested form may be a part): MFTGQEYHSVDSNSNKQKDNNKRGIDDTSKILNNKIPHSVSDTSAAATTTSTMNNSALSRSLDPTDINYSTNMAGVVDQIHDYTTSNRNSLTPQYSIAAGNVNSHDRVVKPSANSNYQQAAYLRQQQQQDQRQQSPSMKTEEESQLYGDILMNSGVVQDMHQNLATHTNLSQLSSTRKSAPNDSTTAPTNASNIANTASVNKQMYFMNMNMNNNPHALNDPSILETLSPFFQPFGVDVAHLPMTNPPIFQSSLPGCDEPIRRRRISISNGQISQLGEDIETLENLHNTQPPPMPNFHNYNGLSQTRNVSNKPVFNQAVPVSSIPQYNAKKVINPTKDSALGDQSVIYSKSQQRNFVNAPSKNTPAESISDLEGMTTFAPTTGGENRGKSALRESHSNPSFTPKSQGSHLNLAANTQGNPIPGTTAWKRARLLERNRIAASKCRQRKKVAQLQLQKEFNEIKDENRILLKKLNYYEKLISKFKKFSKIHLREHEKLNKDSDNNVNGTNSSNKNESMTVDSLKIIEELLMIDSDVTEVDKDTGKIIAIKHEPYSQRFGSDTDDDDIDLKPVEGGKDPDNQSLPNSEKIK

Row | Sequence | PBM E-score
1 | CCGATGAA | 0.0447
2 | AGGCTCGA | 0.0255
3 | ATGACGAA | 0.472
4 | AGGGACGA | 0.0201
5 | GTACGCAA | 0.0898
6 | CAATGATA | 0.268
7 | ACTACCTA | 0.0222
8 | AAACGTCC | -0.0706
9 | ATCATGAA | 0.17
10 | ACTCTGGA | 0.109
11 | GATGATGA | 0.319
12 | CCGAGGCG | 0.0158
13 | GGTTGCAC | -0.136
14 | CTGCGGCA | 0.182
15 | ACGGCGTC | 0.347
16 | AAAATGAA | 0.155
17 | GTGATGCA | 0.383
18 | GCACTGTA | -0.00858
19 | CGTGACGC | 0.436
20 | ACATGCAT | 0.0333
21 | GTCACATA | 0.245
22 | CTAGTTCC | 0.0382
23 | CCCAATCG | -0.0318
24 | CGGTCACC | 0.0497
25 | AGTGTGCC | -0.088

Row | Sequence | PBM E-score
26 | GCAATTTA | 0.151
27 | GTAGGACA | -0.0243
28 | AAGTGAGA | 0.00703
29 | AAGTAAAG | -0.172
30 | AACAGGCA | -0.0324
31 | ACATCAGA | 0.16
32 | ATTACGCG | 0.326
33 | ATCGTCGC | -0.0136
34 | ACCTTTTC | -0.133
35 | ACACACAC | 0.0991
36 | AGTGATGA | 0.284
37 | ACGCGTCT | -0.0602
38 | AATACGTA | 0.344
39 | AAAAGTGT | 0.0733
40 | ACATCACA | 0.328
41 | GAGATCGA | 0.0615
42 | AACAGAAA | 0.213
43 | AATCTGAG | -0.0919
44 | CACGTATA | 0.167
45 | ACATCGGC | -0.0191
46 | CAACGTAA | 0.329
47 | AGATGATG | 0.346
48 | ACGTCAAT | 0.455
49 | AAGACGCC | -0.00396
50 | AATCGTCT | 0.11

Row | Sequence | PBM E-score
51 | CCGACGTA | 0.0226
52 | GCTGATAC | -0.0819
53 | ATCACGTA | 0.344
54 | CACTGACG | 0.371
55 | AATATTGT | 0.306
56 | ACCTGCGA | -0.26
57 | ATAAGAGA | 0.217
58 | GACGTATA | 0.322
59 | CATTTGTC | 0.0906
60 | CGCCTTAC | 0.163
61 | CCAGACCG | -0.0843
62 | GAGCCGCA | 0.28
63 | CAGACTTA | -0.094
64 | CAATAGGA | -0.0291
65 | ATACGTCA | 0.494
66 | GGTTTTGA | 0.105
67 | CTTCCAAC | -0.0988
68 | AGTGAACC | -0.0808
69 | AGACAACA | 0.0611
70 | ATTACGGC | 0.266
71 | GCACGCAA | -0.0783
72 | GACGGGTA | -0.0938
73 | AGCCAGTC | -0.244
74 | ATACCACG | 0.128
75 | GCTTAGAC | -0.195

Row | Sequence | PBM E-score
76 | GGTCGTCA | 0.272
77 | AGGTGACA | 0.278
78 | AATTGCCC | -0.055
79 | ATACGGCG | 0.36
80 | GTAGATGA | 0.181
81 | GCACTGCC | 0.0838
82 | CGTCATTC | 0.467
83 | TCATGAGA | 0.214
84 | CGATGACC | 0.0541
85 | ATGTCGCA | -0.0497
86 | CTAGCTAG | -0.074
87 | CTAACTAG | 0.0585
88 | ATGGAAAT | 0.122
89 | ATCATACC | 0.259
90 | AAAAAAAG | 0.211
91 | ACGTCGAA | 0.112
92 | CCCCATTA | -0.257
93 | AAAGCTTC | -0.172
94 | AAAAATAG | 0.118
95 | CCATATTA | 0.0718
96 | AACAAATT | 0.32
97 | ACGTATAT | 0.237
98 | AAATATAA | 0.233
99 | ACATTGCA | -0.0281
100 | CCCGTCAA | -0.228

Row | Sequence | PBM E-score
101 | GCCATGAC | 0.284
102 | ATCCGCAA | -0.0389
103 | AATGACGA | 0.451
104 | CATGTCAA | 0.161
105 | GGTCATAA | 0.213
106 | AGGTAATG | 0.101
107 | CTTCCCGA | -0.0284
108 | ATTTCATG | 0.00873
109 | CCGATAAA | 0.0173
110 | ATTTCACG | -0.00077
111 | CATGATGG | -0.0379
112 | CATCATCG | 0.333
113 | AGGGGGTA | -0.392
114 | AATGAGCG | 0.139
115 | AGAAAATG | 0.0622
116 | TAAGAACA | 0.312
117 | TGATGTAA | 0.488
118 | CCTTTTCG | 0.021
119 | CTAGTGAC | 0.234
120 | AAACTAGT | 0.062
121 | TGATGACA | 0.368
122 | ATCGTCAT | 0.448
123 | AAAATTAG | 0.159
124 | GACGCCGC | 0.271
125 | ATTCGTCG | 0.0126

Row | Sequence | PBM E-score
126 | CATCACCC | 0.308
127 | CTGCCGCA | 0.0518
128 | AACGTCGT | 0.0196
129 | TGCCATAA | 0.00753
130 | AGGATGAC | 0.208
131 | GATTGCGC | 0.0307
132 | GAAATCCC | -0.101
133 | AGGGTGAG | -0.176
134 | AAATACAC | 0.141
135 | ATGACGTC | 0.497
136 | GGTCAATA | 0.0678
137 | ACAGCCCC | -0.228
138 | ATTTCGGG | 0.0105
139 | TGGGGAAA | 0.0662
140 | AAGCTCAC | -0.167
141 | CCAAACTC | -0.0716
142 | GGGCCGTA | 0.116
143 | GATGATAC | 0.127
144 | CGACATCC | -0.0566
145 | ATCCAATA | 0.222
146 | CTAATTAC | 0.243
147 | ATTCGATC | 0.153
148 | ACGCCGCA | 0.336
149 | AAAATAAC | 0.178
150 | CTCACTCA | 0.0247

Row | Sequence | PBM E-score
151 | AATACGGT | -0.0647
152 | CTATGGCC | -0.271
153 | CTGAGGTA | 0.0121
154 | AACGTTGC | -0.0467
155 | AGGTAAAT | 0.0678
156 | AGAAAAGA | 0.112
157 | ATTATGAC | 0.394
158 | ATGACCTC | 0.349
159 | AGCAAGCA | -0.252
160 | GGATATAA | 0.236
161 | GCGGCGTA | 0.23
162 | CTAACGTC | 0.356
163 | CTGTAAGA | 0.0332
164 | ACACCACG | -0.0337
165 | GTCATTGA | 0.391
166 | AGATTACG | 0.386
167 | ATAAATTG | 0.258
168 | ATGATGTG | 0.333
169 | TTAAATAA | 0.18
170 | GGTACGAA | 0.0828
171 | AAGCTTGA | -0.0535
172 | GAGTTTCC | -0.137
173 | ATTATTAC | 0.339
